The values that follow come from PubChem BioAssay (NCI).

This is part of a sample that, as a whole, favours compounds with a hit. Of some 83,000 tested, about 20% had one in any assay.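 96-well plates, one dose, 48 hours. Percent growth reported; active if below 10.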 The source made the active and inactive calls.

The test concerns MDA-MB-468 breast. The test is described as follows: NCI-60 one-dose screen, 48 h (100 = growth as untreated, 0 = no growth, -100 = all killed). Particulars: 10 µM unless noted.
On to `Cn1c(SC(C(=O)Nc2ccc(F)cc2)c2ccccc2)nc2ccccc2c1=O` (centres undefined), for which the growth was 99.6% (inactive).

In the case of `Cc1cccc(NC(=O)c2sc3nc4c(cc3c2N)CN(Cc2ccccc2)CC4)c1C`, the growth is 24.4% (inactive).

As to `Cn1cc(-c2ccc3nc(-c4ccc(CC(=O)ONc5cc(C(C)(C)C)on5)cc4)cnc3c2)cn1`, the growth is 45.8% (inactive).

As for `COc1ccc(C2C(C#N)=C(N)Oc3c2ccc2ccccc32)cc1` (centres undefined), the growth was 14.5% (inactive).

In the case of `C=C[C@@H]1C[C@@H]2Cc3cc(F)ccc3N1O2`, the growth was 116% (inactive).

As for `CCC(C)(C)c1ccc(OCCCCCCN2CCNCC2)cc1`, the growth was -9.22% (active).

As for `CC1(C)NCCC[C@]2(C)[C@H]3CC(=O)[C@H]4[C@@H]5C[C@](C)(CO)CC[C@]5(C)CC[C@@]4(C)[C@]3(C)CC[C@@H]12`, the growth was 86.9% (inactive).

For the molecule `OCCNCCCOc1ccc2ncnc(Nc3ccc(Oc4cccc(C(F)(F)F)c4)c(Cl)c3)c2c1`, the growth is -64.6% (active).

Take `O=C1OC(=O)C2C1C1(Cl)C(Cl)=C(Cl)C2(Cl)C2C(=O)OC(=O)C21` (centres undefined): the growth is 94.3% (inactive).

`CC1=C2[C@@H](CC1)[C@]1(C)O[C@@](C3CC3)(C[C@H]1OC(=O)CO)[C@H]2OC(=O)/C=C/c1ccccc1`: the growth was 83% (inactive).

For `Nc1cc2c(cc1Br)-c1c(C(=O)O)cccc1C2O` (centres undefined), the growth was 74.6% (inactive).

As to `COc1nccnn1`, the growth is 82.9% (inactive).

As for `COc1cc(CCC[P+](c2ccccc2)(c2ccccc2)c2ccccc2)c(OC)c2c1OCO2`, the growth is -25.3% (active).

Regarding `CCCCCCCCc1cc(Cl)c(O)c(Cl)c1`, the growth was 119% (inactive).
